Among the data in PubChem BioAssay (NCI) are growth values, retold here.

The panel holds about 83,000 compounds, 20% with a hit somewhere; the sample as a whole holds those more often.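 In brief: 96-well plates, 48 h treatment, single concentration, percent growth endpoint.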 Values without a mark were called inactive. Calls of active or inactive are those of the source. The calls were made as follows: active = growth percent below 10; inactive = the rest.

Some test systems named below: NCI-H322M lung; HOP-62 NSCLC; NCI-H460 lung; HOP-92 NSCLC; NCI-H522 lung; A549/ATCC NSCLC; 786-0 renal; COLO 205 colon; DU-145 prostate; K-562 leukemia; MALME-3M melanoma; MDA-MB-231 breast; RXF 393 renal; SF-268 CNS; SF-295 CNS; SF-539 CNS; UACC-257 melanoma; M14 melanoma; NCI-H226 lung.
Common to all, as to experiment: NCI-60 one-dose screen, 48 h (100 = growth as untreated, 0 = no growth, -100 = all killed)
Conditions in all cases: 10 µM unless noted

In the case of `CS(=O)(=O)Nc1cccc(-c2ccc3ncnc(Nc4cncc(Cl)c4)c3c2)c1`, the growth with NCI-H322M lung was 19.9%; in the assay on HOP-62 NSCLC, 40.5%; in the assay with NCI-H460 lung, 44.9%; in the assay with HOP-92 NSCLC it was 11.2%; with NCI-H522 lung it was 28.1%; in the assay on A549/ATCC NSCLC, 30.5%. Also, the growth in the assay with 786-0 renal was 10.1%; in the assay on COLO 205 colon, 5.27% (active); with DU-145 prostate, 38.6%; in the assay on K-562 leukemia it was 16.9%; with MALME-3M melanoma, 40.3%; with MDA-MB-231 breast, 1.39% (active). For the same compound, the growth in the assay with RXF 393 renal was 19.8%; in the assay on SF-268 CNS, 42.4%; in the assay on SF-295 CNS, -17.7% (active); with SF-539 CNS, 2.94% (active); with UACC-257 melanoma, 49.7%; in the assay on M14 melanoma it was 16.8%.
For `COc1ccc(-c2nn(-c3ccc(NC(=O)Nc4cc(C(F)(F)F)cc(C(F)(F)F)c4)cc3)cc2-c2ccncc2)cc1Cl`, the growth in the assay with NCI-H226 lung was 0.753% (active); in the assay with NCI-H322M lung, 30.9%; in the assay on HOP-62 NSCLC, 19.5%; in the assay with NCI-H460 lung, -2.26% (active); in the assay on HOP-92 NSCLC, -21.6% (active); in the assay on NCI-H522 lung it was -8.92% (active). Besides, the growth is 14.6% in the assay on A549/ATCC NSCLC; 1.94% (active) in the assay on 786-0 renal; -33.4% (active) in the assay on COLO 205 colon; 30.4% in the assay on DU-145 prostate; 17.2% in the assay on K-562 leukemia; 11.4% in the assay on MALME-3M melanoma. The growth was 8.03% (active) in the assay with MDA-MB-231 breast; -26.2% (active) with RXF 393 renal; 21.8% in the assay on SF-268 CNS; 4% (active) with SF-295 CNS; 24.6% in the assay on SF-539 CNS; 13.6% with UACC-257 melanoma. Moreover, the growth with M14 melanoma was 20.6%.
For `O=C(NOC1OC(CO)C(O)C(O)C1O)Nc1ccccc1` (stereo not drawn), the growth with NCI-H226 lung was 90.5%; in the assay on NCI-H322M lung, 101%; in the assay on HOP-62 NSCLC it was 93.2%; in the assay on NCI-H460 lung it was 103%; in the assay on HOP-92 NSCLC it was 91.1%; with NCI-H522 lung, 84.9%. Also, the growth in the assay with A549/ATCC NSCLC is 106%; with 786-0 renal, 107%; in the assay on COLO 205 colon, 95.8%; in the assay with DU-145 prostate it was 108%; with K-562 leukemia, 69%; with MALME-3M melanoma, 94.8%. Besides, the growth with MDA-MB-231 breast was 99.2%; with SF-268 CNS, 85.7%; in the assay with SF-295 CNS, 98.5%; with SF-539 CNS, 103%; with UACC-257 melanoma it was 107%; with M14 melanoma, 108%.
For `O=c1[nH]ccc2nc(N3CCC(O)CC3)nc(Nc3cccc(C(F)(F)F)c3)c12`, the growth with NCI-H226 lung is 57.4%; with NCI-H322M lung it was 102%; in the assay with HOP-62 NSCLC, 92.9%; in the assay on NCI-H460 lung, 73.4%; in the assay on HOP-92 NSCLC, 105%; in the assay on NCI-H522 lung it was 51.7%. The growth in the assay on A549/ATCC NSCLC is 53.4%; in the assay on 786-0 renal, 58.3%; with COLO 205 colon it was 35.7%; with DU-145 prostate, 72%; in the assay with K-562 leukemia it was 44.7%; in the assay on MALME-3M melanoma, 64.5%. The growth in the assay on MDA-MB-231 breast was 88.3%; in the assay on RXF 393 renal, 54.4%; in the assay with SF-268 CNS it was 67.1%; with SF-295 CNS, 96.8%; in the assay on SF-539 CNS, 80.4%; with UACC-257 melanoma, 16.3%. For the same compound, the growth with M14 melanoma is 39.1%.
Turning to `Cn1cnc([N+](=O)[O-])c1N1c2ccncc2Sc2ccncc21`, the growth with NCI-H226 lung is 82.1%; in the assay on NCI-H322M lung it was 110%; with HOP-62 NSCLC, 93.3%; in the assay on NCI-H460 lung it was 106%; in the assay with HOP-92 NSCLC it was 77.1%; in the assay on NCI-H522 lung, 72.5%. In addition, the growth in the assay with A549/ATCC NSCLC is 104%; with 786-0 renal, 110%; in the assay with COLO 205 colon, 89.6%; with DU-145 prostate, 108%; with K-562 leukemia it was 83.2%; with MALME-3M melanoma, 84%. For the same compound, the growth in the assay on MDA-MB-231 breast is 85.1%; in the assay on RXF 393 renal, 100%; in the assay on SF-268 CNS, 101%; in the assay with SF-295 CNS, 86.7%; in the assay with SF-539 CNS, 96.3%; in the assay with UACC-257 melanoma, 101%. Further, the growth in the assay on M14 melanoma was 101%.
Turning to `CC1(C)N=C(N)N=C(N)N1c1ccc(OCC(=O)Nc2ccccc2)c(Cl)c1`, the growth with NCI-H226 lung is 99.7%; with NCI-H322M lung, 40.2%; with HOP-62 NSCLC it was -3.64% (active); with NCI-H460 lung, 15.3%; in the assay on HOP-92 NSCLC, 13.4%; in the assay with NCI-H522 lung, -7.05% (active). Further, the growth in the assay on A549/ATCC NSCLC was 11.2%; in the assay on COLO 205 colon it was 82.9%; in the assay with DU-145 prostate it was 39.1%; with K-562 leukemia, 18.5%; in the assay on MALME-3M melanoma, 55.1%; with MDA-MB-231 breast it was 68.9%. The growth was 28% with SF-268 CNS; 23.5% with SF-295 CNS; 23.8% in the assay with SF-539 CNS; -3.5% (active) in the assay with UACC-257 melanoma; 25.7% in the assay with M14 melanoma.
Turning to `CCc1cccc(-c2ccccc2)c1`, the growth in the assay on NCI-H226 lung is 109%; in the assay with NCI-H322M lung, 107%; with HOP-62 NSCLC it was 101%; in the assay on NCI-H460 lung, 108%; in the assay with HOP-92 NSCLC it was 92.9%; with NCI-H522 lung, 106%. Moreover, the growth in the assay on A549/ATCC NSCLC is 104%; in the assay with 786-0 renal, 98.8%; with COLO 205 colon, 105%; in the assay on DU-145 prostate it was 110%; in the assay with K-562 leukemia, 109%; in the assay with MALME-3M melanoma, 114%. For the same compound, the growth with MDA-MB-231 breast was 114%; in the assay on RXF 393 renal it was 130%; with SF-268 CNS, 108%; in the assay on SF-295 CNS it was 107%; in the assay with SF-539 CNS, 97.6%; in the assay on UACC-257 melanoma it was 99.1%. Moreover, the growth in the assay on M14 melanoma was 92.6%.
On to `c1ccc2nc(Cn3cc[n+](Cc4ccc5ccccc5n4)c3)ccc2c1`, for which the growth was 70.8% with NCI-H226 lung; 95.3% in the assay on NCI-H322M lung; 82.5% with HOP-62 NSCLC; 77.7% in the assay with NCI-H460 lung; 34.3% in the assay on HOP-92 NSCLC; 34.5% with NCI-H522 lung. Moreover, the growth was 77.5% in the assay on A549/ATCC NSCLC; 101% in the assay with 786-0 renal; 25.6% in the assay with COLO 205 colon; 88.7% in the assay with DU-145 prostate; 41.1% in the assay on K-562 leukemia; 50.2% with MALME-3M melanoma. The growth was 77.9% in the assay on MDA-MB-231 breast; 86.6% with RXF 393 renal; 67.1% with SF-268 CNS; 91.5% in the assay on SF-295 CNS; 58.8% in the assay on SF-539 CNS; 21.9% with UACC-257 melanoma. In addition, in the assay on M14 melanoma, the growth was 69%.
